Source: PubChem BioAssay
Calls of active or inactive are those of the source.

What was measured:
[1] = system: PRMT1 (protein arginine N-methyltransferase 1); assay: small molecules binding arginine methyltransferase PRMT1 – biochemical, small-molecule microarray, 635 nm fluorescence, primary screen (AID 1088); conditions: higher = more signal;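 also: binding of Prmt1 protein to compounds spotted on small-molecule microarray slides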
[2] = growth effects on S. cerevisiae YJM789 – YJM789 clinical isolate, OD600, 24 h, basal, primary screen (AID 1089); conditions: higher = more signal, called active from +8 up or from −8 down;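 also: growth of clinical yeast isolate S. cerevisiae YJM 789 seeded 1000 cells per well; test concentration not given here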
[3] = S. pombe growth modifiers, basal conditions – strain 972, OD600, 24 h, no modulator, primary screen (AID 1090);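 also: basal condition with compound alone and no growth modifier present; test concentration not given here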; conditions: S. pombe 972 growth, higher = more signal, called active from +8 up or from −8 down
[4] = budding yeast growth modifiers under rapamycin – strain BY4716, OD600, 96 h, primary screen (AID 1091); also: test concentration not given here; conditions: S. cerevisiae BY4716 + rapamycin, higher = more signal, called active from +8 up or from −8 down
[5] = target: Torsin-1A-interacting protein 2 (Homo sapiens) (UniProt Q8NFQ8); assay: small molecules binding lysate-expressed LULL1 – cell lysate, human LULL1 lysate, 635/667 nm fluorescence, primary screen (AID 1092); conditions: small-molecule microarray, hLULL1 lysate binding, 635 nm fluorescence; higher = more signal;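 also: probe is lysate of COS7 cells overexpressing human LULL1; score merges per-feature 667 nm fluorescence with signal-to-noise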
Sequence of Torsin-1A-interacting protein 2 (Homo sapiens) (Q8NFQ8 whole entry, looked up): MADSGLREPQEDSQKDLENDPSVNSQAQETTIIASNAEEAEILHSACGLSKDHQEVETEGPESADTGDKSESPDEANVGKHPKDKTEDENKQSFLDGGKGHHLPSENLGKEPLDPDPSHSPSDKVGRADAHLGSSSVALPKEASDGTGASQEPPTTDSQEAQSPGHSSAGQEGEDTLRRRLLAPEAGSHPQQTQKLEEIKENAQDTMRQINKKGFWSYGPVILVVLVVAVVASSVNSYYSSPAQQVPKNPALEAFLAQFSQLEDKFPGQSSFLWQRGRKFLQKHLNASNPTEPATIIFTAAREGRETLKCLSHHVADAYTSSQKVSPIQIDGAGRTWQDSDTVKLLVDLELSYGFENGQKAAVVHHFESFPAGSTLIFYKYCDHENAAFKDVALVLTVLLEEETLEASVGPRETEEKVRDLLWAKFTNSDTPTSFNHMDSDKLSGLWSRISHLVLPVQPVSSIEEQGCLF

[6] = optical density change of DRC41 E. coli – strain DRC41, OD650, 24 h, E. coli filamentation project, primary screen (AID 1093);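 also: MC1000 strain lacking acrAB efflux and sulA so SOS filamentation is blocked; test concentration not given here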; conditions: E. coli DRC41 growth, higher = more signal, called active from +8 up or from −8 down
[7] = probe aLefty2 binding to arrayed compounds – biochemical, biotinylated probe, 635/667 nm fluorescence, primary screen (AID 1094); conditions: small-molecule microarray, higher = more signal;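 also: score merges spot fluorescence near 667 nm with spot signal-to-noise ratio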
[8] = system: Noggin (protein binding on small-molecule microarray); assay: small molecules binding Noggin protein – biochemical, 635/667 nm fluorescence, primary screen (AID 1095); conditions: 635 nm fluorescence, higher = more signal;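 also: score merges 667 nm feature fluorescence with signal to noise over triplicate slides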
[9] = target: Neurogenic locus notch homolog protein 3 (Homo sapiens) (UniProt Q9UM47); assay: small molecules binding NOTCH3 protein – biochemical, 635/667 nm fluorescence, primary screen (AID 1096); conditions: small-molecule microarray, 635 nm fluorescence, higher = more signal
Sequence of Neurogenic locus notch homolog protein 3 (Homo sapiens) (Q9UM47 whole entry, looked up): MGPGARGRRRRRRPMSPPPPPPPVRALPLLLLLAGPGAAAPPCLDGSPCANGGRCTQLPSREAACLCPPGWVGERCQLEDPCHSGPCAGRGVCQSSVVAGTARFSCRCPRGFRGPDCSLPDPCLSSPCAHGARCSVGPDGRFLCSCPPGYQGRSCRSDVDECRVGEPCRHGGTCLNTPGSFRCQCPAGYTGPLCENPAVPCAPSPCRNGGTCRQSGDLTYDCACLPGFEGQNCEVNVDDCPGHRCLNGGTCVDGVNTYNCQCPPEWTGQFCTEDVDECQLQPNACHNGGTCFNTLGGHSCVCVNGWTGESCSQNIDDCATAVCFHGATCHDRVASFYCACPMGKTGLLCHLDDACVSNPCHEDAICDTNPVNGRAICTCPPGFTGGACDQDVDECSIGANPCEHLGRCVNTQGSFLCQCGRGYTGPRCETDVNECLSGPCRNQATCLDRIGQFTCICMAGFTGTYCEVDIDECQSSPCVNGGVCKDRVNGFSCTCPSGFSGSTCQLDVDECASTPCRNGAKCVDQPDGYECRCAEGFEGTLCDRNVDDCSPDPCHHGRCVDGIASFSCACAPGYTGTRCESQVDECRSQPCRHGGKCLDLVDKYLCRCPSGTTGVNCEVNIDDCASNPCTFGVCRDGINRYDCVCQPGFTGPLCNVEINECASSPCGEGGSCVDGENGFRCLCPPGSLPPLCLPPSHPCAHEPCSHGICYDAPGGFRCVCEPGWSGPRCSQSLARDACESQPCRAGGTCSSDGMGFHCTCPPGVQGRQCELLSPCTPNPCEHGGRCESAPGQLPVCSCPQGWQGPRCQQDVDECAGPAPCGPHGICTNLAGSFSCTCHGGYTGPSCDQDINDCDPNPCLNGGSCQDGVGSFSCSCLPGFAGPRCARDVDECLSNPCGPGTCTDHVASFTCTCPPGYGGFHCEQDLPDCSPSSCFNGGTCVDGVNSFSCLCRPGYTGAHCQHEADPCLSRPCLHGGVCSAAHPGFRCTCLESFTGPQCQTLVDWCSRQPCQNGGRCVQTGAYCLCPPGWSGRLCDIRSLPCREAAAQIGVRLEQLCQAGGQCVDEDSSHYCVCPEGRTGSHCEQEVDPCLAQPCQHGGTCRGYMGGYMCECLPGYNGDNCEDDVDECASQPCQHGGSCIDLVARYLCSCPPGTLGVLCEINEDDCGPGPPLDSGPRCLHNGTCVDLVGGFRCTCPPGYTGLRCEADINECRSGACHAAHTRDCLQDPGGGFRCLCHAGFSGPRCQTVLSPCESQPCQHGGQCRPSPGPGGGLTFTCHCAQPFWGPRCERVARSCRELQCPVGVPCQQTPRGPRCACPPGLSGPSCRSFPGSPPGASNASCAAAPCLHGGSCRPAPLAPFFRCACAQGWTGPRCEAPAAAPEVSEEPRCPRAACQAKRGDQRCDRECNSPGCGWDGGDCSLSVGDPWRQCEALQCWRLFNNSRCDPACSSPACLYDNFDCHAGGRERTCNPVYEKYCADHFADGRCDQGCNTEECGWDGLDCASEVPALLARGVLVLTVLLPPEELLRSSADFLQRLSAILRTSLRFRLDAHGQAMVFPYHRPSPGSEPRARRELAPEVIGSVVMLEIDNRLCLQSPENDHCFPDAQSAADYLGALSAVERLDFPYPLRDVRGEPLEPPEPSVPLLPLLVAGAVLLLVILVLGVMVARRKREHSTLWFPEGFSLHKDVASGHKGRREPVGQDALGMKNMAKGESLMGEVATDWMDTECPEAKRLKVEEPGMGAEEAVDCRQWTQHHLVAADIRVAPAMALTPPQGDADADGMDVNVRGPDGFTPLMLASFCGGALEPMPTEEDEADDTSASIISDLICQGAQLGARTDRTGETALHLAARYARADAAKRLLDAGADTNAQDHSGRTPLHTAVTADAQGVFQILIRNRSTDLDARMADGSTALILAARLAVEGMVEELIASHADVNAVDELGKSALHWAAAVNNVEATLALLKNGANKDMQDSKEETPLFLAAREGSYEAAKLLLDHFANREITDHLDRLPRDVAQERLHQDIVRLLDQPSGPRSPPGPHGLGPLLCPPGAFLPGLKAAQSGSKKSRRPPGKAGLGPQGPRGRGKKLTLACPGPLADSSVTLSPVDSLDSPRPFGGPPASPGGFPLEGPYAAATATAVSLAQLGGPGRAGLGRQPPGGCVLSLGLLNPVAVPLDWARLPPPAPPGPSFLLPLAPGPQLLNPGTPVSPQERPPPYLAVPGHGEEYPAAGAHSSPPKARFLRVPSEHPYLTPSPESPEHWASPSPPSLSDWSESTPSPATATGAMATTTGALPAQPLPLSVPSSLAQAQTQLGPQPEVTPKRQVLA

[10] = probe aEGFR binding to arrayed compounds – biochemical, biotinylated probe, 635/667 nm fluorescence, primary screen (AID 1097); conditions: small-molecule microarray, higher = more signal;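 also: probe is a biotinylated anti-EGFR antibody binding compounds printed on slides; score combines fluorescence near 667 nm and signal to noise of each spot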

Structure (SMILES)	composite z-score [1]	z-score [2]	z-score [3]	z-score [4]	composite z-score [5]	z-score [6]	composite z-score [7]	composite z-score [8]	composite z-score [9]	composite z-score [10]
Cc1ccc(S[C@]2(C(=O)NCc3ccccc3)CC(=O)N(Cc3ccccc3)[C@@H]2c2ccc(CO)cc2)cc1	1.55	-0.349 (inactive)	-0.288 (inactive)	-0.0702 (inactive)	3.04	-0.927 (inactive)	-0.001	-0.9	-0.91	-0.272
[N-]=[N+]=NCc1ccccc1C[C@@]1(C(=O)NCC(O)CO)N=C(c2ccc(OCCCO)cc2)O[C@@H]1c1ccccc1CN=[N+]=[N-] (stereo not given in full)	1.52	-0.235 (inactive)	0.648 (inactive)	1.34 (inactive)	3.68	0.526 (inactive)	0.0942	0.875	0.474	-0.197
Cc1ccc(F)cc1S(=O)(=O)N[C@@H]1CCN(Cc2ccc(-c3ccccc3)cc2)C1	0.126	-26.5 (active)	-21.3 (active)	-4.06 (inactive)	0.12	-19.9 (active)	0.144	0.713	0.481	-0.0565
O=C1OCCC=C[C@H]2OC34C=CCN(Cc5ccccc5)C(=O)[C@H]3N(CCCCCCO)C(=O)[C@@H]4C12 (stereo not given in full)	0.831	0.104 (inactive)	-0.0853 (inactive)	-0.0696 (inactive)	3.21	0.801 (inactive)	-0.42	-0.485	0.127	-0.309
CC1CC/C=C\[C@H]2OC34C=CCN(Cc5ccccc5)C(=O)[C@H]3N(CCCCCO)C(=O)[C@@H]4C2C(=O)O1 (stereo not given in full)	-0.822	0.0898 (inactive)	0.0077 (inactive)	-0.506 (inactive)	-0.259	-0.964 (inactive)	-0.166	-1.07	-0.629	-0.206
CC(C)C(=C=CC[C@H](O)c1cccc(OCCO)c1)C[C@H](O)COCc1ccccc1	0.975	-0.0398 (inactive)	0.299 (inactive)	-0.623 (inactive)	1.92	0.299 (inactive)	-0.0616	0.551	-0.243	-0.081
CC(C)NC(=O)[C@@H]1c2ccccc2C(=O)N(Cc2ccccc2)[C@H]1c1ccc(CO)cc1	0.347	-0.726 (inactive)	-0.471 (inactive)	-0.945 (inactive)	2.36	-0.106 (inactive)	0.12	-0.905	-0.376	0.243
CC(C)NC(=O)[C@@H]1c2ccccc2C(=O)N(Cc2ccccc2Cl)[C@H]1c1ccc(CO)cc1	1.4	0.759 (inactive)	0.247 (inactive)	0.173 (inactive)	1.8	1.19 (inactive)	-0.053	-0.384	0.143	-0.287
COc1ccc([Si](C)(C)[C@@H]2[C@@H](CCn3cc([C@H](O)c4ccccc4)nn3)O[C@]3(C(=O)N(Cc4ccc(N5C(=O)c6cccc7cccc5c67)cc4)c4ccccc43)[C@H]2C)cc1	0.534	0.316 (inactive)	-0.197 (inactive)	1.64 (inactive)	1	1.05 (inactive)	-0.0237	-0.345	0.0481	-0.217
CC(C)C(=C=CC[C@@H](O)c1ccccc1OCCO)C[C@@H](O)c1ccccn1	0.439	2.46 (inactive)	-0.18 (inactive)	-1.1 (inactive)	2.67	-0.0287 (inactive)	-0.126	0.538	0.878	-0.099
Cc1cc(C)cc(N2C(=O)CS(=O)(=O)C2c2cccc([N+](=O)[O-])c2)c1 (stereo not given)	1.13	-0.703 (inactive)	-1.22 (inactive)	-0.522 (inactive)	2.13	-0.268 (inactive)	0.788	0.0104	0.726	0.477
COc1cccc(C(=O)O[C@H]2CC[C@]3(C)C4=C(CCC3C2(C)C)[C@]2(C)CC[C@H]([C@H](C)CCCC(C)C)[C@@]2(C)CC4)c1 (stereo not given in full)	-0.0398	-1.73 (inactive)	-1.08 (inactive)	-0.166 (inactive)	0.385	2.43 (inactive)	-0.082	0.383	0.618	-0.0158
Cc1ccc(S[C@]2(C(=O)NCCN3CCOCC3)CC(=O)N(Cc3cc(C(F)(F)F)cc(C(F)(F)F)c3)[C@@H]2c2ccc(CO)cc2I)cc1	0.95	-3.19 (inactive)	-4.73 (inactive)	14.2 (active)	0.509	-1.52 (inactive)	-0.183	-1.06	-0.122	-0.0828
CCOC(=O)C1=CCC(c2ccc(C#N)cc2)N(S(=O)(=O)c2ccc(C)cc2)C1 (stereo not given)	1.11	-0.0764 (inactive)	0.0767 (inactive)	2.91 (inactive)	2.64	0.394 (inactive)	0.276	-0.184	1.09	-0.0297
CCCCC=C[C@@H](NC(=O)c1ccco1)c1ccccc1	-0.568	0.529 (inactive)	1 (inactive)	1.92 (inactive)	0.539	-0.675 (inactive)	-0.0251	0.103	0.657	0.0836
COC(=O)[C@]1(Cc2ccccc2N=[N+]=[N-])N=C(c2ccc(OCCCO)cc2)O[C@@H]1c1ccccc1N=[N+]=[N-]	0.822	0.189 (inactive)	-0.0643 (inactive)	14.9 (active)	0.59	-0.962 (inactive)	-0.166	0.347	0.251	-0.0656
COC(=O)C[C@@H]1C[C@H](C)[C@]2(O1)C(=O)N(Cc1ccccc1)c1ccc(NC(C)=O)cc12	-0.509	0.498 (inactive)	-1.1 (inactive)	0.134 (inactive)	0.053	0.827 (inactive)	-0.166	0.571	0.107	-0.111
CCOC(=O)C1=C[C@@H](CC)N(S(=O)(=O)c2ccc(C)cc2)[C@H]1c1ccccc1	1.18	-0.595 (inactive)	0.849 (inactive)	0.567 (inactive)	2.71	-0.556 (inactive)	0.097	0.13	1.1	0.0356
[N-]=[N+]=NCc1ccccc1C[C@]1(C(=O)O)N=C(c2ccc(OCCCO)cc2)O[C@H]1c1ccccc1	1.01	-0.143 (inactive)	-0.305 (inactive)	-1.36 (inactive)	1.86	0.279 (inactive)	-0.0221	-0.985	0.204	-0.232
COc1ccc([Si](C)(C)[C@H]2[C@H](CCn3cc(CCO)nn3)O[C@@]3(C(=O)N(Cc4ccc(N5CCOC5=O)cc4)c4ccccc43)[C@@H]2C)cc1	1.37	1.02 (inactive)	0.928 (inactive)	4.55 (inactive)	1.31	1.01 (inactive)	-0.103	0.42	0.928	-0.212
CCOC(=O)C[C@H]1[C@H](OC(=O)Cc2ccc3c(c2)OCO3)[C@@H](NC(=O)c2ccc(-c3ccccc3)cc2)c2cc(OCCCO)ccc2N1C(=O)c1ccccc1	0.869	0.22 (inactive)	-0.661 (inactive)	0.712 (inactive)	1.81	1.96 (inactive)	-0.137	0.267	0.643	0.0027
C=CCOC(=O)[C@@H]1[C@H]2C(=O)O[C@H](c3ccccc3)[C@H](c3ccccc3)N2[C@H](c2ccc(OCCOC(=O)[C@@H]3C[C@@H]4C(=O)N[C@@H](Cc5ccccc5)C(=O)N4[C@@H]3c3cccc(OCCO)c3)cc2)[C@@]12C(=O)Nc1ccc(I)cc12	1.53	1.39 (inactive)	2.04 (inactive)	4.55 (inactive)	1.83	0.0087 (inactive)	-0.0286	1.5	0.974	0.0042
COCCOC(=O)N1C(=O)[C@@]2(c3cc(C#CCCO)ccc31)[C@H](c1ccc(O)cc1)N1[C@H](c3ccccc3)[C@H](c3ccccc3)OC(=O)[C@H]1[C@@H]2C(N)=O	1.14	0.253 (inactive)	0.479 (inactive)	0.418 (inactive)	1.51	-0.834 (inactive)	0.0002	-0.243	0.213	-0.178
CC(C)C(=C=CC[C@H](O)c1ccccc1OCCO)C[C@H](O)c1ccccn1	0.813	0.241 (inactive)	-0.709 (inactive)	-0.365 (inactive)	2.27	0.662 (inactive)	0.0374	0.247	0.719	0.151
COc1ccc(C(=O)Nc2cccc(CN3C(=O)[C@@]4(O[C@@H](CCn5cc(CCO)nn5)[C@H]([Si](C)(C)c5ccc(OC)cc5)[C@H]4C)c4ccccc43)c2)cc1	1.55	1.65 (inactive)	-14 (active)	0.984 (inactive)	2.06	-1.02 (inactive)	0.0361	1.2	1.11	0.0511
O=C1OCC=C[C@H]2OC34C=CCN(c5ccc(Cl)cc5)C(=O)[C@H]3N(CCCCCCO)C(=O)[C@@H]4[C@@H]12 (stereo not given in full)	-1.01	-0.88 (inactive)	-1.63 (inactive)	-0.787 (inactive)	1.92	0.437 (inactive)	-0.0936	-1.51	-0.464	-0.273
O=C1O[C@H](c2ccccc2)[C@H](c2ccccc2)N2[C@H]1[C@@H](C(=O)Nc1nc3ccccc3s1)[C@]1(C(=O)Nc3ccccc31)[C@H]2c1ccc(O)cc1	1.55	0.474 (inactive)	-0.0898 (inactive)	0.677 (inactive)	2.74	0.071 (inactive)	-0.23	1.24	1.15	-0.0644
CCCC[C@H]1OB(O)C[C@H]2C1=C(C)C[C@H]1C(=O)N(Cc3ccccc3)C(=O)[C@H]12	0.705	-0.482 (inactive)	-1.33 (inactive)	-1.04 (inactive)	0.342	1.75 (inactive)	-0.102	0.919	0.666	0.0215
